Source: PubChem BioAssay (National Center for Advancing Translational Sciences (NCATS))
IL-2 act – activators of IL-2; AID 652025; 0.065% of 360,000 active; activation, % (series mostly up to about 46 µM); IL-2 activation reporter assay, cell-based qHTS; stimulated with anti-CD3/CD4/CD28 beads; in transgenic mouse T cells; in the data active = activation above about 50%; inconclusive = mostly about 30% to 49%
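Readout: EGFP and DsRed signals by fluorescent plate cytometry. Unstimulated transgenic mouse T cells received compound 60 min before antibody-bead stimulation, then incubated 18 h at 37 degrees C.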
A549 tox-1 – counter-screen for Nrf2 inhibitors: cytotoxicity in A549 cells | A549 ARE-Fluc cells, CellTiter-Fluor viability, 18-24 h | Potency, µM (top dose mostly 46 µM), most hits filed as inhibitors | 0.16% of 390,000 active
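Cytotoxicity counterscreen: CellTiter-Fluor fluorescence was measured in A549 ARE_Fluc cells after 18-24 h of compound exposure in a concentration series. The subsequent BugLite luminescent read reports ARE-luciferase activity.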
Nrf2 activator – Nrf2 pathway activation; AREc32 ARE-luciferase reporter (MCF7-derived line), luminescence, 24 h; Potency, µM (top dose mostly 46.1 µM), hits mostly activators; 0.31% of 410,000 active; also: nearly all actives have a fitted effect of over 65% in size
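AREc32 cells carrying an ARE-driven firefly luciferase reporter were seeded at 1000 cells/well in OPTI-MEM with 5% FBS, then exposed to compound for 24 hr at 37 deg C. Luminescence was read with Steady-Glo after 30 min at RT.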
Nrf2 inh – Nrf2 pathway inhibition; A549 ARE-Fluc reporter, luciferase luminescence, 18-24 h; Potency, µM (series often up to 46 µM), usual class: inhibitors; 2.1% of 360,000 active; AID 504444; also: nearly all actives have a fitted effect of over 60% in size
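Nrf2 activity is the BugLite luminescence, read 15 min after reagent at room temperature, following CellTiter-Fluor cytotoxicity readout (30 min, 37C). Compound titrations were applied for 18-24 h to 5000 A549 ARE_Fluc cells/well in 5% FBS OPTI-MEM.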
FLuc enzyme inh – counter-screen for Nrf2 inhibitors: firefly luciferase enzyme inhibition; shares compounds with Nrf2 inh; purified firefly luciferase, luminescence inhibition; Potency, µM (top dose mostly 57.5 µM), actives largely listed as inhibitors; 4% of 1,400 active; AID 720522; also: nearly all actives have a fitted effect of over 65% in size
Target sequence (P08659 whole entry, looked up): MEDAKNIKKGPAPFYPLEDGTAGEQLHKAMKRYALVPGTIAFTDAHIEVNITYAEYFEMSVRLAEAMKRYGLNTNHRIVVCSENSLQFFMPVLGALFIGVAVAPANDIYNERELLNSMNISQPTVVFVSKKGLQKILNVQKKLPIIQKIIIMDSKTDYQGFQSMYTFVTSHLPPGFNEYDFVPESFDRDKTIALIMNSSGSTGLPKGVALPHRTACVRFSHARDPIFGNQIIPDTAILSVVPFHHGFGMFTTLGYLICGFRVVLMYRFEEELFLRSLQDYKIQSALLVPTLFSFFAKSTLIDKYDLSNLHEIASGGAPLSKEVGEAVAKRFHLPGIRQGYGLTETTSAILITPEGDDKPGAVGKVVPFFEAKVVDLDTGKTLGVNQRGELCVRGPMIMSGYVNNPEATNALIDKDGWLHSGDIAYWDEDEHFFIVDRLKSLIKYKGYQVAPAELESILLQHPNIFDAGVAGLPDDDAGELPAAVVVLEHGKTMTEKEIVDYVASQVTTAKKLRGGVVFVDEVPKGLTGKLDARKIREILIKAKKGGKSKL
A549 tox-2 – counter-screen for Nrf2 inhibitors: cytotoxicity in A549 ARE cells; shares compounds with Nrf2 inh; A549 ARE-Fluc cells, cytotoxicity counterscreen; Potency, µM (doses to about 46.1 µM), most hits filed as inhibitors; 2% of 1,400 active; AID 720523;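 also: cells exposed to compounds for 18 to 24 hours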
Nrf2 ARE inh – reduces Nrf2 ARE reporter signal in A549 cells; shares compounds with Nrf2 inh; A549 ARE-firefly luciferase reporter, luminescence; Potency, µM (doses to about 46.1 µM), hits mostly inhibitors; 74% of 1,400 active; AID 720524; also: nearly all actives have a fitted effect of over 65% in size
Each line names hits and unclear results; the compound was inactive in the other large screens (follow-up assays come after a bar, where shown); ! = a repeat was not active. Hits are enriched below; roughly 2.3% of the tested compounds scored in any of these assays. Unless noted, calls follow the shape of the dose curve; as a rule, active = well fitted curve in the direction sought with a large enough effect; inconclusive = small, poorly fitted or top-dose-only effect, or another doubt; inactive = no such curve, though single readings can be large; an effect the other way counts as inactive or inconclusive.

S=C(Nc1ccc(Cl)c(Cl)c1)N1CCN(c2ccccn2)CC1	none
Cc1cc2c(s1)c1cnn(Cc3cc(OC(F)(F)F)ccc3F)c(=O)c1n2C	none (no result: IL-2 act, Nrf2 activator)
Cc1cccnc1CN1CCN(C(=O)c2cc(COc3ccc4ncccc4c3)on2)CC1	Nrf2 inh 4.11µM | FLuc enzyme inh inactive | A549 tox-2 inactive | Nrf2 ARE inh inconclusive
Cc1ccc(S(=O)(=O)N2CCc3ccccc3CC2)cc1	Nrf2 inh 8.2µM | FLuc enzyme inh inactive | A549 tox-2 inactive | Nrf2 ARE inh 4.1µM
O=C(c1cc(COc2ccc3ncccc3c2)on1)N1CCC(O)CC1	Nrf2 inh 8.2µM | FLuc enzyme inh inactive | A549 tox-2 inactive | Nrf2 ARE inh inactive
O=C1c2ccccc2-n2c1nc1ccccc1c2=O	Nrf2 inh 5.2µM | FLuc enzyme inh inactive | A549 tox-2 16µM | Nrf2 ARE inh 6.5µM
O=C(c1ccccc1)N1CCN(c2nc(-c3cccs3)nc3ccccc23)CC1	Nrf2 inh inconclusive (no result: IL-2 act, Nrf2 activator)
COc1ccc2[nH]c(=O)c(CN(Cc3cccs3)C(=S)Nc3cccc(C)c3)cc2c1	Nrf2 inh 2.1µM | FLuc enzyme inh inactive | A549 tox-2 inactive | Nrf2 ARE inh inconclusive
CCCn1c(SCc2nc(-c3cc(OC)ccc3OC)no2)nnc1-c1ccc(Cl)cc1	A549 tox-1 inconclusive (no result: IL-2 act)
Cc1noc(C)c1S(=O)(=O)N(CC(=O)NCc1ccccc1Cl)c1ccc(C(C)C)cc1	Nrf2 inh inconclusive (no result: IL-2 act)
Oc1c(C(Nc2nccs2)c2ccc(C(F)(F)F)cc2)ccc2cccnc12 (stereo not given)	Nrf2 inh 4.6µM | FLuc enzyme inh inactive | A549 tox-2 inactive | Nrf2 ARE inh 5.8µM
CCC(O)C1CCN(C(=O)c2cc(COc3ccc4ncccc4c3)on2)CC1 (stereo not given)	A549 tox-1 inconclusive, Nrf2 inh 1.84µM | FLuc enzyme inh inactive | A549 tox-2 inactive | Nrf2 ARE inh 1.46µM
CC(=O)c1cccc(NS(=O)(=O)c2c(C)noc2C)c1	none
COc1ccc(C(=O)/C=C2\Sc3ccccc3N2C)cc1	Nrf2 inh inconclusive
CCNC(=S)NNC(=O)c1cc(-c2ccc(OCC)cc2)nc2ccccc12	none (no result: Nrf2 inh)
COCCn1c(=O)[nH]c2cc(C(=O)N3CCN(c4ccc(Cl)cc4)CC3)ccc2c1=O	Nrf2 inh 5.8µM! | FLuc enzyme inh inactive | A549 tox-2 inactive | Nrf2 ARE inh inconclusive
O=C(O)C1CCCN1c1nc(-c2ccc(Cl)c(Cl)c2)cc(C(F)(F)F)n1 (stereo not given)	Nrf2 inh 7.31µM | FLuc enzyme inh inactive | A549 tox-2 inactive
COc1cccc(OCc2nc3ccccc3n2CCOc2ccc(C)cc2)c1	Nrf2 inh inconclusive (no result: IL-2 act)
Cc1ccc(S(=O)(=O)NCc2ccc(C(=O)N3CCN(c4ccc([N+](=O)[O-])cc4)CC3)cc2)cc1	A549 tox-1 inconclusive, Nrf2 inh 5.2µM | FLuc enzyme inh inactive | A549 tox-2 inactive | Nrf2 ARE inh 5.8µM
O=C(NC1CCCCCCC1)c1cc(COc2ccc3ncccc3c2)on1	A549 tox-1 inconclusive, Nrf2 inh 3.26µM | FLuc enzyme inh inactive | A549 tox-2 inactive | Nrf2 ARE inh 2.91µM
CCSC1=NS(=O)(=O)c2ccccc21	none (no result: IL-2 act, Nrf2 activator)
O=C1S/C(=C\c2ccc(O)c([N+](=O)[O-])c2)C(=O)N1c1ccccc1Cl	A549 tox-1 inconclusive, Nrf2 inh inconclusive
COc1ccc(C(=O)C2CCCN(S(=O)(=O)c3ccc(C(C)=O)cc3)C2)c(C)c1 (stereo not given)	Nrf2 inh 8.2µM | FLuc enzyme inh inactive | A549 tox-2 inactive
Cc1ccc(Nc2nnc(-c3ccc(C)c(S(=O)(=O)N4CCOCC4)c3)c3ccccc23)c(C)c1	none (no result: IL-2 act)
c1ccc(-c2ccccc2-c2nc(-c3ccncc3)no2)cc1	none
FC(F)(F)c1cc(-c2ccco2)nc(NCc2cccs2)n1	Nrf2 activator inconclusive
